According to the supplement of paper PMC10849652:
Targets with a hit are over-represented here; the source holds about 7,900 in all. About 0.6% of all pairs of compound and target were hits.

Each target was assayed with CN(CCOC1=CC=C(C=C1)C[C@H]2C(=O)NC(=O)S2)C3=CC=CC=N3 (racemic) [rosiglitazone] (assay: log2 fold change, soluble protein after heating vs DMSO (PISA); higher = thermal stabilisation; K562 cells, 10 uM, 30 min; active = over 0.2 and 3.5 SD of the protein, either way, in both replicates (recomputed)).
Summary of the method: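 K562 cells (2×10^6 cells/mL) were treated with 10 μM compound for 30 min, and aliquots were heated for 3 min over 48°C-58°C. Pooled aliquots were extracted in PBS with 0.5% NP-40 at 4°C, and the supernatant after 21,000xg for 90 min was measured by TMTpro 16plex LC-MS/MS with channel sums equalised. Reported thermal stability, relative to control samples and from duplicates, is a log2 fold change.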

Sequence of UniProt O43934 (O43934 whole entry, looked up): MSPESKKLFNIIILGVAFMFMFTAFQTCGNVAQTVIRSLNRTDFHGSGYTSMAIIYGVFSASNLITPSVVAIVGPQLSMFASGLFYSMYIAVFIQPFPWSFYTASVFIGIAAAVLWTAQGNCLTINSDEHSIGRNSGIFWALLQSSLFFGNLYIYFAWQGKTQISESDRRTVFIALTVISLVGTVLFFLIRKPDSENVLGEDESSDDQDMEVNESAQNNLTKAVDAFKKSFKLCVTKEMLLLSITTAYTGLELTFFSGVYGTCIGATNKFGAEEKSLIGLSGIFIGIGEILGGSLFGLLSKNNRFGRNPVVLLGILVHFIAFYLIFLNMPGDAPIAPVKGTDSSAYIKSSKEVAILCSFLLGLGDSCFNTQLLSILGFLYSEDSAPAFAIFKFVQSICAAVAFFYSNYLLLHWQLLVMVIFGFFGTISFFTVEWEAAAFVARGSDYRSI
Sequence of UniProt Q16539 (Q16539 whole entry, looked up): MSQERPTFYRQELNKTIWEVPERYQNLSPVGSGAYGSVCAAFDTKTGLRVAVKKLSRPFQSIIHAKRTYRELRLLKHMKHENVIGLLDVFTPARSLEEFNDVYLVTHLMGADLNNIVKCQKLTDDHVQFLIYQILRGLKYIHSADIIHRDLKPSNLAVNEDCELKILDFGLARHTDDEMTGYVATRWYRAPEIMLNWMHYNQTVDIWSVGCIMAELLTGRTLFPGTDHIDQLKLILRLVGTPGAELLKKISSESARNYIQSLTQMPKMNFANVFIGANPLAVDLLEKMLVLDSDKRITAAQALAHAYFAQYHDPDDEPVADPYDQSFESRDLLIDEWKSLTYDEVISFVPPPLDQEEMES
Sequence of UniProt P43361 (P43361 whole entry, looked up): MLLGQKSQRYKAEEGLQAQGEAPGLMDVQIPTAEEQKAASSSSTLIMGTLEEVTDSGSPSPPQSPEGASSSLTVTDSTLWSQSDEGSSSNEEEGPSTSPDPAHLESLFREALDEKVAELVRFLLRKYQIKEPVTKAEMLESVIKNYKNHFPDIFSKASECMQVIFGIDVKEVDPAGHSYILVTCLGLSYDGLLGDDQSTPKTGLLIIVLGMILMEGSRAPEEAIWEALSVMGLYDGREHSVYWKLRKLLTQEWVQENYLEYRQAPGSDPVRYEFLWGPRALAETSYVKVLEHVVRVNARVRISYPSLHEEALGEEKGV
Sequence of UniProt Q9Y2E5 (Q9Y2E5 whole entry, looked up): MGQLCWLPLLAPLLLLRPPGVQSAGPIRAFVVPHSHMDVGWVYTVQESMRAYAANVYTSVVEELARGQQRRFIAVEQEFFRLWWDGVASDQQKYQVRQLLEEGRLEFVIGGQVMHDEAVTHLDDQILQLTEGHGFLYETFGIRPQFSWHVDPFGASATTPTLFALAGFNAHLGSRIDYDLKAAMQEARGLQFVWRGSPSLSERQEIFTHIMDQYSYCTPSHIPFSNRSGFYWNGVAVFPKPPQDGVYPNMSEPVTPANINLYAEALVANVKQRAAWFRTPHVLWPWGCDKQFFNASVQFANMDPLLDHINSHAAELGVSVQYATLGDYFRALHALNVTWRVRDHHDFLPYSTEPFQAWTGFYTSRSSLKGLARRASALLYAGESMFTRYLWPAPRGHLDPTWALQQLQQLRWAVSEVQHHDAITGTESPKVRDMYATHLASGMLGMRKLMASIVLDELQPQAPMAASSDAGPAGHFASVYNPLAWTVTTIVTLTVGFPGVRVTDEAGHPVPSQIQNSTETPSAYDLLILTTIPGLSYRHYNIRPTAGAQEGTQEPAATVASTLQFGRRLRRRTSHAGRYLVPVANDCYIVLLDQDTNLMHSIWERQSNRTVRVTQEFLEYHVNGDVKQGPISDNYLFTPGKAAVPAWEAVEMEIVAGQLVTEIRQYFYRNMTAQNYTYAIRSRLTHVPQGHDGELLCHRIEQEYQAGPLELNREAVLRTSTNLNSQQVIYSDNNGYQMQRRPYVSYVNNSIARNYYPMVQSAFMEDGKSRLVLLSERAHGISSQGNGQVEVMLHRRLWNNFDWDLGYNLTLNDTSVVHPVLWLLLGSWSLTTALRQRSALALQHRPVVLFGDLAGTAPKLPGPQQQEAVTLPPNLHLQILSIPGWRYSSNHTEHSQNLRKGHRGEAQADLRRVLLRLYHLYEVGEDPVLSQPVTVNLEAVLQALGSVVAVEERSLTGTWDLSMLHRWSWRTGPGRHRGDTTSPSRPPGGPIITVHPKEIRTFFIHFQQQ
Sequence of UniProt Q93074 (Q93074 whole entry, looked up): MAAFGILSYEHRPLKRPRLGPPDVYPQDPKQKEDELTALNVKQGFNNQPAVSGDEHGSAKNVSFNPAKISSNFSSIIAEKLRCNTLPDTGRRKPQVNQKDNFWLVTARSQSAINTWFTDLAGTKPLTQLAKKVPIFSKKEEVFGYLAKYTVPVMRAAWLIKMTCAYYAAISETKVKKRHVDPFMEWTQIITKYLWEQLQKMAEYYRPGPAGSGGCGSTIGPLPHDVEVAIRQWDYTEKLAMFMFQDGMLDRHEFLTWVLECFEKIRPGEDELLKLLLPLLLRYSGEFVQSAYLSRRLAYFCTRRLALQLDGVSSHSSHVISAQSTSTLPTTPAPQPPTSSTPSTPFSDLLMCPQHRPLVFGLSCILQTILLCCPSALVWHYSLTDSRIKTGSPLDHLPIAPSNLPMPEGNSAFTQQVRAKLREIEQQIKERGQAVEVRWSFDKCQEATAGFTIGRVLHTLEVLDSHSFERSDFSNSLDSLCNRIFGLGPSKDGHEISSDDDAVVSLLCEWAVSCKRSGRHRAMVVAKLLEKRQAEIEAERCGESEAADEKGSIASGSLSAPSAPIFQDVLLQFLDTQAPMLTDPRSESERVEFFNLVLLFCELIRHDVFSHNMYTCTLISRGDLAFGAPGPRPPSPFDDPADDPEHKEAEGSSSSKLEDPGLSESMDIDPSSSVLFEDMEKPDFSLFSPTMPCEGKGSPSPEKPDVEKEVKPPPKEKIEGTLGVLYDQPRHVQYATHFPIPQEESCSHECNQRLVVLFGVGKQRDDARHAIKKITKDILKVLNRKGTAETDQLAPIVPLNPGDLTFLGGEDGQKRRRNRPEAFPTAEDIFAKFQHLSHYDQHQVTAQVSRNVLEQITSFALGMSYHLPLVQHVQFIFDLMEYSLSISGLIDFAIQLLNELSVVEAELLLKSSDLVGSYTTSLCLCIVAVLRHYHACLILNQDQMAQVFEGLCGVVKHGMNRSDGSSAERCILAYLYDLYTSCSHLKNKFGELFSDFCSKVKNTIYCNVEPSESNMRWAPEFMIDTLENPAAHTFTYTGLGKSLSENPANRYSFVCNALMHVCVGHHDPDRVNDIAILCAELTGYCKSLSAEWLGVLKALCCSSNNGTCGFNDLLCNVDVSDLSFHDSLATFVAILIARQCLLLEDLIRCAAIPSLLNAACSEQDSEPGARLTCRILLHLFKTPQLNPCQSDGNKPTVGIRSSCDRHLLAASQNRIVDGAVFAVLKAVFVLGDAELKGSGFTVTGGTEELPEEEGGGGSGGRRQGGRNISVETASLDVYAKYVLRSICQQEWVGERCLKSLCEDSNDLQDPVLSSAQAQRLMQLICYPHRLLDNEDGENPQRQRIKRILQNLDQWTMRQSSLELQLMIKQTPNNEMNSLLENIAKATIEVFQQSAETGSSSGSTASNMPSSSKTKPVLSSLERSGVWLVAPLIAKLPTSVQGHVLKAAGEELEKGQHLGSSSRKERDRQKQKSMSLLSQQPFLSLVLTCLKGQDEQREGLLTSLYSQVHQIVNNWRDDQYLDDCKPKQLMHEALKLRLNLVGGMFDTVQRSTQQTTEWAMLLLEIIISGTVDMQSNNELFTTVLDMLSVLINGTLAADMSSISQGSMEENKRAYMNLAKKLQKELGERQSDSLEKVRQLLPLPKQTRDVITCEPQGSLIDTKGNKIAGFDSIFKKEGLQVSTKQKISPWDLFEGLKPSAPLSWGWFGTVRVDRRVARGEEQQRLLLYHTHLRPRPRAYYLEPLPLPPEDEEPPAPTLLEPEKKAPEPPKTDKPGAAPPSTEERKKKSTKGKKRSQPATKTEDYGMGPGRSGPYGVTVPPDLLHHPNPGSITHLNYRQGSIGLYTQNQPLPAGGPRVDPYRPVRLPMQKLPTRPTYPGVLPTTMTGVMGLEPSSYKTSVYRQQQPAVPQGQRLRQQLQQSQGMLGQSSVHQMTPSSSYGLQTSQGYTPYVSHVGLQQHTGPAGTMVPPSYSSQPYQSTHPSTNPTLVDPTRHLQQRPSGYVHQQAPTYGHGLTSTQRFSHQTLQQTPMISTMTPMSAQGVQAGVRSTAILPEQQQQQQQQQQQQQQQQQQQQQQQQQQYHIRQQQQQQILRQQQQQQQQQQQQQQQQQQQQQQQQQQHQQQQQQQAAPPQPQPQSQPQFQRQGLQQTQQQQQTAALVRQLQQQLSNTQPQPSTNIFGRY
Sequence of UniProt Q92604 (Q92604 whole entry, looked up): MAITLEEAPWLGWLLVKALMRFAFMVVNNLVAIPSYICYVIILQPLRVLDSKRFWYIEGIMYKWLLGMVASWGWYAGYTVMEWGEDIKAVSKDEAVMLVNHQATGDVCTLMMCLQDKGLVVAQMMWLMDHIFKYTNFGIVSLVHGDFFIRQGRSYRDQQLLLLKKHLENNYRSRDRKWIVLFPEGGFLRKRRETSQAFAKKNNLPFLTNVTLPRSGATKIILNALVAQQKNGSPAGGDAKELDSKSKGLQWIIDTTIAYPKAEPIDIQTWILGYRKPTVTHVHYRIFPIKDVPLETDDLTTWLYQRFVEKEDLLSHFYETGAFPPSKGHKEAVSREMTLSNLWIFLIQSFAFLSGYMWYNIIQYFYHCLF
Sequence of UniProt Q15528 (Q15528 whole entry, looked up): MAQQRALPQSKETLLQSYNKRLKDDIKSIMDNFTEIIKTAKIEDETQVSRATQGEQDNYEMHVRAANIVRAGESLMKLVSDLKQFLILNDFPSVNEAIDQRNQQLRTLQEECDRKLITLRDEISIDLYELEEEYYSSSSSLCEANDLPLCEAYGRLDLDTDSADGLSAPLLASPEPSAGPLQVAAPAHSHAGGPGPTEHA
Sequence of UniProt Q96LU5 (Q96LU5 whole entry, looked up): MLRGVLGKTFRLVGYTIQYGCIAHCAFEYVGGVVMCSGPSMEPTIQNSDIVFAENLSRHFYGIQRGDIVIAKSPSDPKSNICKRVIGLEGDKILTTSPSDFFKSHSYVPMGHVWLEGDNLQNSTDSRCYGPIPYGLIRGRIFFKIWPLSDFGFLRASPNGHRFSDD

log2 fold change, inactive:
MAPK14 (UniProt Q16539) 0.067
MAP4K2 (UniProt Q12851) 0.066
ITM2B (UniProt Q9Y287) 0.057
METAP1D (UniProt Q6UB28) 0.013
IL27RA (UniProt Q6UWB1) -0.093
LPGAT1 (UniProt Q92604) 0.012
MED12 isoform 2 (UniProt Q93074) 0.074
KMT2C isoform 3 (UniProt Q8NEZ4) 0.009
LRBA, A0A494BZW2 0.011
IMMP1L (UniProt Q96LU5) -0.003
KIF3B (UniProt O15066) 0.106
MED8 isoform 2 (UniProt Q96G25) 0.007
MFSD8 (UniProt Q8NHS3) -0.139
MED22 (UniProt Q15528) 0.076
MARK2 (UniProt E9PC69) -0.014
ILF3 (UniProt Q12906) -0.082
MCM10 (UniProt Q7L590) -0.164
MBLAC1 (UniProt A4D2B0) -0.024
MAGEA8 (UniProt P43361) 0.036
MELK (UniProt Q14680) -0.003
KCNK5 (UniProt O95279) 0.179
MAN2B2 (UniProt Q9Y2E5) -0.052
MFSD11 (UniProt O43934) -0.006
